High-throughput results deposited in PubChem BioAssay by National Center for Advancing Translational Sciences (NCATS).
ELG1 genotoxic = qHTS screen for small molecules that induce genotoxicity in human embryonic kidney (HEK293T) cells expressing luciferase-tagged ELG1 | HEK293T ELG1-luciferase reporter, luminescence, 16 h | Potency, µM (highest dose often 46 µM), without a hit: at the top dose activity change, positive = activation, usual class: activators | actives 1.3% (n = 330,000); note: % of control where 0% means no effect; nearly all actives have a fitted effect of over 60% in size
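Genotoxic stress is detected as increased luminescence from luciferase-tagged ELG1 in HEK293T cells, measured with ONE-Glo after a 16 hr treatment at 37 °C.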
Rab9 promoter act = qHTS Assay for Rab9 Promoter Activators. AID 485297, 2010. actives 2.8% (n = 320,000). Potency, µM (titrated, usually from 9.22 µM), inactives show top-dose activation, negative = inhibition, hits mostly activators. Huh7 Rab9 promoter-luciferase reporter, luminescence, 24 h; note: % of control where 0% means no effect; nearly all actives have a fitted effect of over 60% in size
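Huh7 reporter line, Rab9 promoter upstream of luciferase. Compound exposure 24 h at 37 °C in reduced-serum medium with 10% FBS. Read-out: luminescence.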
FLuc modulator = qHTS profiling assay for firefly luciferase inhibitor/activator using purifed enzyme and Km concentrations of substrates (counterscreen for miR-21 project); Luciferin 4-monooxygenase (Photinus pyralis), P08659; AID 588342, 2011; Potency, µM (doses to about 57.5 µM), for the others: at the highest dose activity change, negative = inhibition, usual class: inhibitors; actives 6.9% (n = 360,000); purified FLuc, Km substrates, luminescence inhibition;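 note: plate controls were vehicle for no effect and reference inhibitor for full effect; nearly all actives have a fitted effect of over 55% in size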
Target sequence (P08659 whole entry, looked up): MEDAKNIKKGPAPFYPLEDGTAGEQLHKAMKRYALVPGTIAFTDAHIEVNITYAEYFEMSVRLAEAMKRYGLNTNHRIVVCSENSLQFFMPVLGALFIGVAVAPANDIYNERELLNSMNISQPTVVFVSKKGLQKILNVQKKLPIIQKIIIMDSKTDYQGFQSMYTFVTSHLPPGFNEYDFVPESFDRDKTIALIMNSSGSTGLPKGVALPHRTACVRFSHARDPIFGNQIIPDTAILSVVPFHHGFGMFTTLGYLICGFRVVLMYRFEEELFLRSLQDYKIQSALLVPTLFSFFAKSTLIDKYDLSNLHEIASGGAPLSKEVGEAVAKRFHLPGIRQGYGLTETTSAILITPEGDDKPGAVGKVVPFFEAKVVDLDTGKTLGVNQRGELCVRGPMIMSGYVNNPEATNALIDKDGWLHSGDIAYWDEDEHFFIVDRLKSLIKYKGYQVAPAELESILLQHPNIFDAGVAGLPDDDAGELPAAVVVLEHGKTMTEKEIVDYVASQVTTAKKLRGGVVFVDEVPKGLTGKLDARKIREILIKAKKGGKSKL
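Purified P. pyralis luciferase (10nM final) with 10uM D-luciferin and 10uM ATP (Km levels) in 50mM Tris acetate pH 7.5, 10mM Mg acetate, 0.01% Tween-20, 0.05% BSA; qHTS 6-point titration, ~60 µM downward; luminescence read.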
SMN2 splice up = qHTS Assay for Enhancers of SMN2 Splice Variant Expression; actives 2.8% (n = 210,000); Potency, µM (highest dose often 46.1 µM), without a hit: at the highest dose activity change, positive = activation, hits mostly activators; HEK293 SMN2-luciferase splicing reporter, luminescence, 30-36 h; note: % of control where 0% means no effect; nearly all actives have a fitted effect of over 55% in size
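HEK293 cells carry an SMN2 […]–luciferase reporter in which exon 7 inclusion puts luciferase in frame. Cells were plated 10-12 h before compound addition, then incubated 30-36 h at 37C. ONE-Glo luminescence was read; sodium butyrate at 4.5 mM final served as control.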
NPC1 promoter act = qHTS Assay for NPC1 Promoter Activators | Huh7 NPC1 promoter luciferase reporter, 24 h | Potency, µM (top dose mostly 9.22 µM), for the others: top-dose activation, most hits filed as activators | actives 2.4% (n = 320,000); note: % of control where 0% means no effect; nearly all actives have a fitted effect of over 60% in size
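Stable NPC1-promoter luciferase Huh7 line; cpd (DMSO) 24 h, 37 °C, 5% CO2; Amplite luciferase reagent 10 min RT; luminescence readout. qHTS format.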
Starred values were filed as active, the others as inactive; ? = inconclusive; nt = no result given; [ ] = remark or other dose. A selection: hits, their analogues and other compounds. The true share with any hit is near 7.5%. Calls come from the whole dose curve; as a rule, active = well fitted curve in the direction sought with a large enough effect; inconclusive = small, poorly fitted or top-dose-only effect, or another doubt; inactive = no such curve, though single readings can be large; an effect the other way counts as inactive or inconclusive. Potency is the fitted concentration of half-maximal effect.

SMILES | ELG1 genotoxic | Rab9 promoter act | FLuc modulator | SMN2 splice up | NPC1 promoter act
CC(/C=N/NC(=O)c1ccccc1F)=C\c1ccccc1 | ? | 1.1µM* | 3.4µM* | nt | 1.1µM*
Cc1ccc(C=Nc2ccccc2C(N)=O)o1 | ? | 3.5µM* | 27µM* | 11µM* | ?
CCC(C)(O)c1[nH]c2ccc(C(=O)OC)cc2c1C (centres undefined) | 19% | 29% | 21µM* | nt | 24%
Cn1nc(-c2ccc(N3CCN(CCO)CC3)c([N+](=O)[O-])c2)c2ccccc2c1=O | 4% | -7% | 0% | 3% | -4%
Fc1ccc(CSc2nnc(-c3ccccn3)o2)cc1 | ? | 2.2µM* | 11µM* | nt | 1.4µM*
CCOc1ccc(OCCCC(=O)ON=C(N)c2ccccc2Cl)cc1 | 1% | -4% | 5% | nt | -2%
Cc1cccc(OCCCCn2nnc3sc4c(c3c2=O)CCC(C)C4)c1 (centres undefined) | nt | nt | 1% | 4% | nt
CN(C)c1ncc2nc(-c3cc(F)cc(F)c3)c(=O)n(Cc3cccs3)c2n1 | nt | nt | nt | -12% | nt
O=C(NC1CC1)c1cc2cc3ccccc3nc2s1 | ? | 3.5µM* | 11µM* | nt | 2.2µM*
O=C(Nc1ccccc1)OCCCc1ccccc1 | -27% | ? | 19µM* | ? | ?
Cc1cc(NC(=O)Nc2ccccc2F)ccc1Br | ? | 1.3µM* | 2.4µM* | nt | 1.4µM*
CC1=NOC(=O)/C1=C\c1ccc(-c2ccccc2Br)o1 | -15% | -13% | 11µM* | -19% | -10%
COc1ccc(/C=N/NC(=S)Nc2ccccc2[N+](=O)[O-])cc1O | 5.2µM* | -2% | 0.43µM* | ? | 22%
CC1(c2ccc(Cl)cc2Cl)NC(=O)N(CC(=O)Nc2ccc3[nH]c(=O)[nH]c3c2)C1=O (centres undefined) | 1% | 5% | 4% | nt | -3%
COc1cc(C(=O)Nc2nnc(SCC(=O)NCC3CCCO3)s2)cc(OC)c1OC (centres undefined) | 5% | 3% | -1% | nt | -5%
COc1ccc(F)cc1S(=O)(=O)Nc1cccc(-c2ccc(N3CCCCCC3)nn2)c1 | nt | nt | 9.5µM* | nt | nt
Cc1cc(/C=N/NC(=O)C(=O)NCc2ccccn2)c(C)n1-c1ccccc1 | ? | -3% | 2.7µM* | 21% | 0%
CN(C1(C)CCS(=O)(=O)C1)S(=O)(=O)c1ccc2ccccc2c1 (centres undefined) | 0% | -9% | -1% | nt | -6%
O=C(O)c1cccc(N/N=C/c2ccc(-c3ccccc3)cc2)c1 | 0.15µM* | 0.028µM* | 0.076µM* | 0.2µM* | 0.025µM*
Cc1ccc(Oc2ccc(OCC(=O)Nc3ccncc3)cc2)cc1 | 3% | nt | nt | nt | nt
CC(C)c1ccc(NS(=O)(=O)c2ccc3nc(-c4ccccc4)[nH]c3c2)cc1 | nt | nt | 5% | -25% | nt
N#Cc1cc(C#N)c(N2CCN(c3ccccn3)CC2)nc1N | 14% | ? | ? | 17% | ?
CCOc1ccc(CCNC(=O)COC(=O)c2cc(OC)c(OC)c(OC)c2)cc1OCC | -21% | -5% | 0% | 1% | -17%
Cc1cc(N2CCCCC2)nc2ccc(NC(=O)/C=C/c3ccccc3Cl)cc12 | nt | nt | -3% | -4% | nt
CCCOc1ccc(C2C(=O)N(C3CCCCCC3)CC(=O)N2Cc2ccc(OC)cc2)cc1OC (centres undefined) | nt | nt | -7% | nt | nt
SMILES | ELG1 genotoxic | Rab9 promoter act | FLuc modulator | SMN2 splice up | NPC1 promoter act
Oc1ccc(CNc2ccc(C(F)(F)F)cc2Cl)c2cccnc12 | nt | -4% | 2% | nt | -3%
O=c1cc(-c2ccccc2Cl)oc2cccc(O)c12 | 12% | -1% | -18% | 15% | 2%
CN1CCS/C1=C\C=C1/SC(=S)N(CC(=O)O)C1=O | -3% | 1% | 13µM* | 0% | -2%
Cc1nc(Nc2ccc(Cl)c(Cl)c2)sc1C(=O)Nc1ccccc1 | -6% | -2% | ? | -31% | 0%
CCOc1ccc(N(CC(=O)NCc2ccc(OC)cc2)S(C)(=O)=O)cc1 | 29% | ? | ? | nt | ?
Cc1cc(C)n2ncc(/C(N)=N/OC(=O)Nc3ccccc3)c2n1 | -8% | 0% | 27µM* | nt | -1%
N#Cc1cc([N+](=O)[O-])c2sc(C(N)=O)[n+]([O-])c2c1 | nt | -2%[46.1 µM] | nt | nt | -14%[46.1 µM]
CN(C)c1ccc(NC(=O)CSc2nc(N)c(C(=O)Nc3ccc(N(C)C)cc3)s2)cc1 | -4% | 24% | 4.8µM* | -44% | ?
CC(=O)c1ccc(NC(=S)NC(=O)/C=C/c2ccco2)cc1 | 11% | 29% | -13% | nt | 25%
COc1ccc(-c2coc3cc(O)cc(O)c3c2=O)cc1 | 23µM* | 2.8µM* | 6µM* | 18µM* | 2.2µM*
COc1cccc(/C=N/NC(=O)c2cc3c(OC)cccc3[nH]2)c1OC | -3% | -8% | 21µM* | 1% | 2%
CCOC(=O)C1CCN(C(=O)C2CCN(c3nnc(C)c4c(C)n(-c5ccccc5)nc34)CC2)CC1 | nt | nt | 0% | nt | nt
COc1cc(C(=O)Nc2cccc(-c3cn4cccnc4n3)c2)cc(OC)c1OC | -10% | 6% | ? | -18% | 0%
COCCn1c(SCC(=O)N2CC(=O)Nc3ccccc32)nc2ccccc21 | -1% | -1% | 1% | -9% | -2%
Cn1cccc1/C=N/n1cnnc1 | -1% | -4% | 0% | 22µM* | 0%
O=C(/C(=C/O)N=Nc1ccccc1Cl)c1ccccc1 | -4% | -4% | 21µM* | -27% | 1%
CC(C)(C)c1ccc(C(=O)Nc2sc3c(c2C(=O)O)CCC3)cc1 | -6% | -18% | 11µM* | nt | -15%
Cc1ccc(NC(=O)Nc2nnc(SCC(=O)Nc3ccc(F)cc3F)s2)cc1 | nt | nt | 1% | nt | nt
CC(CN1CCOCC1)OC(=O)c1ccc2c(c1)OCCO2 (centres undefined) | ? | 2.2µM* | 27µM* | 26% | ?
Cc1cccc(-c2nc(SCCCOc3cc(C)c(Cl)c(C)c3)n3[nH]c(=O)cc3n2)c1 | nt | nt | -4% | nt | nt
CC1CCN(c2ncnc3c2cnn3-c2ccccc2)CC1 | 1.5µM* | 0.63µM* | 2.1µM* | 13µM* | 0.89µM*
COc1cccc(/C=N/NC(=O)c2cc3c(OC)cccc3[nH]2)c1O | -2% | -36% | -19% | -109% | -27%
COC(=O)c1ccc(C(=O)OC)c(N)c1 | 7% | 20% | ? | 18% | -1%
COc1ccc(/C(N)=N/OC(=O)C2CCCCC2)cc1 | 8.2µM* | ? | 8.5µM* | nt | 2.8µM*
CC(NC(=O)Nc1ccc2c(c1)OCO2)C1CCCO1 (centres undefined) | 13% | ? | 17µM* | ? | ?
